Test results from PubChem BioAssay (NCATS).
Results filed as inconclusive are left out. Calls of active or inactive are those of the source. Unless noted, calls follow the shape of the dose curve; as a rule, active = well fitted curve in the direction sought with a large enough effect; inconclusive = small, poorly fitted or top-dose-only effect, or another doubt; inactive = no such curve, though single readings can be large; an effect the other way counts as inactive or inconclusive.

How the values were obtained:
[1] = Cellular Toxicity (caspase-3) BJ (AID 658)
How it was run: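 BJ human foreskin fibroblasts, 1000 cells/well, treated 16 hours at 37 °C in complete medium; caspase 3/7 activity by Caspase-Glo luminescence after 1 hr at room temperature. Normalized to DMSO and 10 uM staurosporine; AC50 from Hill fits.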

[2] = Cellular Toxicity (caspase-3) SK-N-SH (AID 661)
How it was run: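 Caspase 3/7 activation is measured as a luminescence increase from aminoluciferin released by substrate cleavage in SK-N-SH cells after 16 hr compound treatment; values are AC50 from concentration-response curves.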

[3] = Cellular Toxicity (caspase-3) H-4-II-E (AID 663);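 also: cells exposed to compound for 16 hr before readout; 0% = DMSO basal and 100% = 100 µM tamoxifen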
How it was run: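 Rat hepatoma H-4-II-E cells (1500/well) plated 5 hr, then exposed to compound titrations for 16 hr at 37 °C. Caspase-Glo 3/7 luminescence read after 20 min at RT; data normalized to DMSO and 100 uM tamoxifen, AC50 from Hill fits.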

[4] = Cellular Toxicity (caspase-3) N2a (AID 665); conditions: N2a cells, luminescence, normalized: DMSO 0%, 10 µM staurosporine 100%; at 92.2 µM (top of the series);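 also: compound exposure lasted 16 h at 37 °C before readout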
How it was run: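 Plated mouse neuroblastoma N2a cells received titrated compounds for 16 h in complete medium. Caspase activity was then detected with a peptide-aminoluciferin luminescent reagent.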

[5] = Cellular Toxicity (caspase-3) NIH 3T3 (AID 666);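 also: caspase signal read after 16 h compound exposure; 0% = DMSO basal and 100% = 100 µM tamoxifen stimulation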
How it was run: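 Concentration-response qHTS in NIH 3T3 mouse fibroblasts scores caspase-3/7 activation as rising luminescence after 16 hr compound exposure. Signals are scaled between DMSO-only and 100 uM tamoxifen.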

[6] = Cellular Toxicity (caspase-3) Renal Proximal Tubule (AID 667); conditions: renal proximal tubule cells; at 91.7 µM (top of the series), primary cells freshly taken from rat, solvent-only wells 0%, staurosporine 100% unless noted;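 also: cells exposed to compound for 16 hours at 37 °C before detection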
How it was run: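 AC50 derived by standard Hill fit of concentration-response data, normalized between DMSO basal and 10 uM staurosporine as 100% stimulation. Cells: primary rat kidney proximal tubule, 16 h treatment at 37 °C.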

[7] = Cell Viability - LYMP2-001 (AID 921);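 also: cells exposed to compound for 24 h at 37 °C; nearly all actives have a fitted effect of over 70% in size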; also: potency is read from the fitted curve at half-maximal effect
How it was run: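 Steps: seed 2500 lymphoblastoid cells/well; 5 hr, 37 C; add compound; 24 hr, 37 C; CellTiter-Glo reagent, 30 min room temperature; read luminescence. Concentration-response modeled by Hill equation for AC50.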

[8] = MultiTox-Fluor Cytotoxicity Assay - LYMP1-001 - Dead Cells (AID 946); also: potency is read from the fitted curve at half-maximal effect
How it was run: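 Seed 2500 LYMP1-001 cells/well, incubate 5 hr at 37 C; add compound, 16 hr at 37 C; add MultiTox-Fluor reagent, 60 min RT; read dead-cell fluorescence Ex/Em=485/520. Normalize to DMSO and 15 uM tetraoctylammonium bromide.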

[9] = Cell Viability - LYMP1-002 - Assay at 16 hr (AID 948); also: potency is read from the fitted curve at half-maximal effect
How it was run: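 Seed 2500 LYMP1-002 cells per well in complete medium and hold 5 hr at 37 C. Add compound across a concentration series and incubate 16 hr at 37 C. Add CellTiter-Glo, wait 30 min at room temperature, read luminescence.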

[10] = MultiTox-Fluor Cytotoxicity Assay - LYMP1-002 - Dead Cells (AID 960); also: potency is read from the fitted curve at half-maximal effect; nearly all actives have a fitted effect of over 60% in size
How it was run: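 Acute cytotoxicity in a human lymphoblastoid line is scored as rising dead-cell protease signal after 16 hr exposure at 37 C, measured fluorometrically (485/520).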

[11] = MultiTox-Fluor Cytotoxicity Assay - LYMP1-003 - Dead Cells (AID 961); also: potency is read from the fitted curve at half-maximal effect; nearly all actives have a fitted effect of over 70% in size
How it was run: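 LYMP1-003 lymphoblastoid, 2500 cells/well, 5 hr settle then 16 hr cpd at 37 C; MultiTox-Fluor reagent 60 min RT; Ex/Em 485/520 dead-cell signal; norm. DMSO = 0%, 15 uM tetraoctylammonium bromide = 100%; Hill AC50.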

[12] = MultiTox-Fluor Cytotoxicity Assay - LYMP1-003 - Live Cells (AID 962); also: potency is read from the fitted curve at half-maximal effect
How it was run: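 Cells plated at 2500 per well and incubated 5 hr; compounds added and incubated 16 hr at 37 C; MultiTox-Fluor reagent added for 60 min at room temperature; fluorescence of liberated AFC measured at 405/510 nm.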

[13] = Cell Viability - LYMP1-003 - Assay at 24 hr (AID 963); also: potency is read from the fitted curve at half-maximal effect
How it was run: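 Acute toxicity in LYMP1-003 lymphoblastoid cells: 24 hr compound treatment at 37 C, ATP measured with CellTiter-Glo after 30 min at room temperature. AC50 derived by fitting the Hill equation to qHTS titrations.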

[14] = Cell Viability - LYMP1-003 - Assay at 40 hr (AID 964); also: nearly all actives have a fitted effect of over 60% in size; also: potency is read from the fitted curve at half-maximal effect
How it was run: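 This qHTS cytotoxicity screen treats human lymphoblastoid cells (LYMP1-003) with compounds for 40 hr and quantifies cellular ATP via luciferase luminescence.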

[15] = Cell Viability - LYMP2-011 (AID 969);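 also: cells exposed to compound for 24 hours; nearly all actives have a fitted effect of over 60% in size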; also: potency is read from the fitted curve at half-maximal effect
How it was run: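 Acute toxicity is scored as a concentration-dependent drop in intracellular ATP of a human lymphoblastoid line after 24 hr treatment. Values are AC50s modeled with the Hill equation.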

[16] = Cell Viability - LYMP2-017 (AID 972);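 also: cells exposed to compound for 24 hours at 37 °C; nearly all actives have a fitted effect of over 55% in size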; also: potency is read from the fitted curve at half-maximal effect
How it was run: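 Steps: plate 2500 lymphoblastoid cells per well; incubate 5 hr at 37 C; add compound across a concentration series and incubate 24 hr at 37 C; add CellTiter-Glo and read luminescence after 30 min at room temperature; fit Hill curves for AC50.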

[17] = Cell Viability - LYMP2-019 (AID 973);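 also: cells exposed to compound for 24 h at 37 °C; nearly all actives have a fitted effect of over 55% in size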; also: potency is read from the fitted curve at half-maximal effect
How it was run: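 Cells plated at 2500/well and allowed 5 hr at 37 C before compound addition. After 24 hr incubation, CellTiter-Glo reagent was added, plates sat 30 min at room temperature, and luminescence was recorded.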

[18] = Cell Viability - LYMP2-021 (AID 974);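 also: compound exposure lasts 24 hours at 37 °C; nearly all actives have a fitted effect of over 55% in size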; also: potency is read from the fitted curve at half-maximal effect
How it was run: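 Concentration-response cytotoxicity in a human lymphoblastoid line: 24 hr treatment at 37 C in complete culture medium, tetraoctylammonium bromide as positive control, luminescent ATP quantitation as viability measure.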

[19] = Cell Viability - LYMP2-023 (AID 975);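 also: cells exposed to compound for 24 hours at 37 °C; nearly all actives have a fitted effect of over 55% in size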; also: potency is read from the fitted curve at half-maximal effect
How it was run: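 Concentration-dependent drop in intracellular ATP measures acute cytotoxicity in a human lymphoblastoid line treated for 24 hours in complete culture medium. AC50 values are taken from Hill-equation fits of qHTS data.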

[20] = qHTS assay for small molecule antagonists of the retinoid-related orphan receptor gamma (ROR-gamma) signaling pathway - cell viability counter screen (AID 720652; active = well fitted curve in the direction sought with a large enough effect in the repeat runs; an effect the other way counts as inactive or inconclusive;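 also: potency is read from the fitted curve at half-maximal effect; compound exposure lasted 16 hr before ATP read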)
How it was run: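 Cytotoxicity is quantified via intracellular ATP (CellTiter-Glo luminescence) in doxycycline-induced CHO ROR response element-luciferase reporter cells treated with compound for 16 hr at 37 C, 5% CO2.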

O=C1C(Cl)=C(Cl)C(=O)C(Cl)=C1Cl
active: Potency [7] 12.6 µM | Potency [8] 12.6 µM | Potency [9] 31.6 µM | Potency [10] 15.8 µM | Potency [11] 25.1 µM | Potency [12] 50.1 µM | Potency [13] 31.6 µM | Potency [14] 31.6 µM | Potency [15] 25.1 µM | Potency [16] 20 µM | Potency [17] 25.1 µM | Potency [18] 12.6 µM | Potency [19] 25.1 µM | Potency [20] 23.7 µM
inactive: outcome [1] | outcome [2] | outcome [3] | caspase-3 activation [4] -13.5% | outcome [5] | caspase-3 activation [6] -16.1%

CCCCCCCCCc1ccc(O)cc1
active: caspase-3 activation [4] 98.6% | caspase-3 activation [6] 172% | Potency [8] 39.8 µM | Potency [10] 25.1 µM | Potency [11] 39.8 µM | Potency [20] 66.8 µM
inactive: outcome [1] | outcome [2] | outcome [3] | outcome [5] | Potency [7] | Potency [9] | Potency [12] | Potency [13] | Potency [14] | Potency [15] | Potency [16] | Potency [17] | Potency [18] | Potency [19]
